Measured values as given in PMC9911399, “Two distinct binding modes provide the RNA-binding protein RbFox with extraordinary sequence specificity”.
Residue numbers refer to the chain shown, from its start. Over roughly 16,000 sequences, “ka relative to ugcaugu” has its median near 0.096; the highest 2% begin near 0.35. This excerpt belongs to a sample that is enriched for the highest values.

T1: RBFOX1 RRM RbFoxmut (Fox-RRM*) (Homo sapiens, UniProt Q9NWB1 109-208, R118D;E147R;N151S;E152T)
T1 sequence: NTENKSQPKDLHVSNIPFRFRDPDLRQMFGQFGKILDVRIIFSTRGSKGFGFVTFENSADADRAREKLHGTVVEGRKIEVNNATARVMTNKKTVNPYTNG

B1: GCAACGU (DNA:RNA)
RNA: GGGAGACCGGAAUUCAGAUUGUCCGCAACGUUUAAAUCCCGUCGUAGCCACCA
DNA 1: CAATCTGAATTCCGGTCTCCC
DNA 2: TGGTGGCTACGACGGGATT
B2: UGGCAUA (DNA:RNA)
RNA: GGGAGACCGGAAUUCAGAUUGUCCUGGCAUAUUAAAUCCCGUCGUAGCCACCA
DNA 1: CAATCTGAATTCCGGTCTCCC
DNA 2: TGGTGGCTACGACGGGATT
B3: UGGCAUG (DNA:RNA)
RNA: B2 RNA with A31G
DNA 1: CAATCTGAATTCCGGTCTCCC
DNA 2: TGGTGGCTACGACGGGATT
B4: UGGCAUU (DNA:RNA)
RNA: B2 RNA with A31U
DNA 1: CAATCTGAATTCCGGTCTCCC
DNA 2: TGGTGGCTACGACGGGATT
B5: UGGCAGA (DNA:RNA)
RNA: B2 RNA with U30G
DNA 1: CAATCTGAATTCCGGTCTCCC
DNA 2: TGGTGGCTACGACGGGATT
B6: UGGCACC (DNA:RNA)
RNA: B2 RNA with U30C, A31C
DNA 1: CAATCTGAATTCCGGTCTCCC
DNA 2: TGGTGGCTACGACGGGATT
B7: UGGCAUC (DNA:RNA)
RNA: B2 RNA with A31C
DNA 1: CAATCTGAATTCCGGTCTCCC
DNA 2: TGGTGGCTACGACGGGATT
B8: UAUCAAU (DNA:RNA)
RNA: B2 RNA with G26A, G27U, U30A, A31U
DNA 1: CAATCTGAATTCCGGTCTCCC
DNA 2: TGGTGGCTACGACGGGATT
B9: CCACUGA (DNA:RNA)
RNA: B1 RNA with G25C, A28C, C29U, U31A
DNA 1: CAATCTGAATTCCGGTCTCCC
DNA 2: TGGTGGCTACGACGGGATT
B10: UCUUCCC (DNA:RNA)
RNA: B1 RNA with G25U, A27U, A28U, G30C, U31C
DNA 1: CAATCTGAATTCCGGTCTCCC
DNA 2: TGGTGGCTACGACGGGATT
B11: UUAUACA (DNA:RNA)
RNA: B2 RNA with G26U, G27A, C28U, U30C
DNA 1: CAATCTGAATTCCGGTCTCCC
DNA 2: TGGTGGCTACGACGGGATT
B12: CAUUUCC (DNA:RNA)
RNA: GGGAGACCGGAAUUCAGAUUGUCCCAUUUCCUUAAAUCCCGUCGUAGCCACCA
DNA 1: CAATCTGAATTCCGGTCTCCC
DNA 2: TGGTGGCTACGACGGGATT
B13: GUGUAUG (DNA:RNA)
RNA: B2 RNA with U25G, G26U, C28U, A31G
DNA 1: CAATCTGAATTCCGGTCTCCC
DNA 2: TGGTGGCTACGACGGGATT
B14: UUAUGUA (DNA:RNA)
RNA: B2 RNA with G26U, G27A, C28U, A29G
DNA 1: CAATCTGAATTCCGGTCTCCC
DNA 2: TGGTGGCTACGACGGGATT
B15: UAUGUCC (DNA:RNA)
RNA: B12 RNA with C25U, U28G
DNA 1: CAATCTGAATTCCGGTCTCCC
DNA 2: TGGTGGCTACGACGGGATT
B16: CGUUGUG (DNA:RNA)
RNA: B12 RNA with A26G, U29G, C30U, C31G
DNA 1: CAATCTGAATTCCGGTCTCCC
DNA 2: TGGTGGCTACGACGGGATT
B17: GGAUGUC (DNA:RNA)
RNA: B12 RNA with C25G, A26G, U27A, U29G, C30U
DNA 1: CAATCTGAATTCCGGTCTCCC
DNA 2: TGGTGGCTACGACGGGATT
B18: GGAUGUG (DNA:RNA)
RNA: B1 RNA with C26G, A28U, C29G, G30U, U31G
DNA 1: CAATCTGAATTCCGGTCTCCC
DNA 2: TGGTGGCTACGACGGGATT
B19: GUAUGUG (DNA:RNA)
RNA: B1 RNA with C26U, A28U, C29G, G30U, U31G
DNA 1: CAATCTGAATTCCGGTCTCCC
DNA 2: TGGTGGCTACGACGGGATT
B20: GUGUCCG (DNA:RNA)
RNA: B12 RNA with C25G, A26U, U27G, U29C, C31G
DNA 1: CAATCTGAATTCCGGTCTCCC
DNA 2: TGGTGGCTACGACGGGATT
B21: GGAGAUG (DNA:RNA)
RNA: B2 RNA with U25G, G27A, C28G, A31G
DNA 1: CAATCTGAATTCCGGTCTCCC
DNA 2: TGGTGGCTACGACGGGATT
B22: UUGUAUG (DNA:RNA)
RNA: B2 RNA with G26U, C28U, A31G
DNA 1: CAATCTGAATTCCGGTCTCCC
DNA 2: TGGTGGCTACGACGGGATT
B23: CGUGUCG (DNA:RNA)
RNA: B12 RNA with A26G, U28G, C31G
DNA 1: CAATCTGAATTCCGGTCTCCC
DNA 2: TGGTGGCTACGACGGGATT
B24: CUAUGUG (DNA:RNA)
RNA: B12 RNA with A26U, U27A, U29G, C30U, C31G
DNA 1: CAATCTGAATTCCGGTCTCCC
DNA 2: TGGTGGCTACGACGGGATT
B25: ACUCCUU (DNA:RNA)
RNA: B1 RNA with G25A, A27U, A28C, G30U
DNA 1: CAATCTGAATTCCGGTCTCCC
DNA 2: TGGTGGCTACGACGGGATT
B26: UUGUUCC (DNA:RNA)
RNA: B12 RNA with C25U, A26U, U27G
DNA 1: CAATCTGAATTCCGGTCTCCC
DNA 2: TGGTGGCTACGACGGGATT
B27: AAAUGUA (DNA:RNA)
RNA: B12 RNA with C25A, U27A, U29G, C30U, C31A
DNA 1: CAATCTGAATTCCGGTCTCCC
DNA 2: TGGTGGCTACGACGGGATT
B28: CGUAUUA (DNA:RNA)
RNA: B12 RNA with A26G, U28A, C30U, C31A
DNA 1: CAATCTGAATTCCGGTCTCCC
DNA 2: TGGTGGCTACGACGGGATT
B29: AUGUGAG (DNA:RNA)
RNA: B12 RNA with C25A, A26U, U27G, U29G, C30A, C31G
DNA 1: CAATCTGAATTCCGGTCTCCC
DNA 2: TGGTGGCTACGACGGGATT
B30: GAUAGGC (DNA:RNA)
RNA: B12 RNA with C25G, U28A, U29G, C30G
DNA 1: CAATCTGAATTCCGGTCTCCC
DNA 2: TGGTGGCTACGACGGGATT
B31: AAGUUCU (DNA:RNA)
RNA: B12 RNA with C25A, U27G, C31U
DNA 1: CAATCTGAATTCCGGTCTCCC
DNA 2: TGGTGGCTACGACGGGATT

The binders below were run against T1, RBFOX1 RRM RbFoxmut (Fox-RRM*) (assay: EMSA; HiTS-Eq, 1 nM pool, 10 min; buffer printed only for the single-RNA assays: 10 mM Tris pH 7.5, 150 mM NaCl, 3.4 mM EDTA, 0.001% NP-40, 30 C). Settings: tags: His6 N-terminal (pET28a); label: 5' 32P.
How it was run: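 A pool of RNA with 7 randomized nucleotides, 5′-radiolabelled and with DNA-annealed flanks, was equilibrated at 1 nM for 10 min in 50 µL with purified RbFox RRM, wild type or mutant, across increasing protein concentrations. Free RNA was separated by 8% native PAGE, excised, reverse-transcribed, barcoded by PCR and sequenced. Relative association constants were obtained from read-count changes of each RNA species versus the control reaction and normalised to the cognate motif.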

Binder | binding signal
B1 | 0.094 KA relative to UGCAUGU
B2 | 0.127 KA relative to UGCAUGU
B3 | 1.17 KA relative to UGCAUGU
B4 | 0.1 KA relative to UGCAUGU
B5 | 0.0918 KA relative to UGCAUGU
B6 | 0.113 KA relative to UGCAUGU
B7 | 0.411 KA relative to UGCAUGU
B8 | 0.0491 KA relative to UGCAUGU
B9 | 0.123 KA relative to UGCAUGU
B10 | 0.0652 KA relative to UGCAUGU
B11 | 0.0696 KA relative to UGCAUGU
B12 | 0.0842 KA relative to UGCAUGU
B13 | 1.38 KA relative to UGCAUGU
B14 | 0.19 KA relative to UGCAUGU
B15 | 0.107 KA relative to UGCAUGU
B16 | 0.17 KA relative to UGCAUGU

Binder | binding signal
B17 | 0.295 KA relative to UGCAUGU
B18 | 0.451 KA relative to UGCAUGU
B19 | 0.787 KA relative to UGCAUGU
B20 | 0.216 KA relative to UGCAUGU
B21 | 0.312 KA relative to UGCAUGU
B22 | 1.24 KA relative to UGCAUGU
B23 | 0.126 KA relative to UGCAUGU
B24 | 0.134 KA relative to UGCAUGU
B25 | 0.0436 KA relative to UGCAUGU
B26 | 0.104 KA relative to UGCAUGU
B27 | 0.166 KA relative to UGCAUGU
B28 | 0.126 KA relative to UGCAUGU
B29 | 0.17 KA relative to UGCAUGU
B30 | 0.0824 KA relative to UGCAUGU
B31 | 0.0763 KA relative to UGCAUGU
